{"source": "PubChem BioAssay AID651815", "about": "(National Center for Advancing Translational Sciences (NCATS), 2012)", "note": "Among all 2,100 compounds or so, about 1,100 (52%) were called active. About 29% were inconclusive and are not listed. Calls follow the shape of the dose curve; as a rule, active = well fitted inhibition curve with a large enough effect; inconclusive = small, poorly fitted or top-dose-only effect; inactive = no such curve, though single readings can be large or run the other way. The set was probably picked from earlier hits. The list shows a part of the results. Potency is read from the fitted curve at half-maximal effect.", "data": [{"target": "DNA dC->dU-editing enzyme APOBEC-3F (Homo sapiens) (UniProt Q8IUX4)", "sequence (Q8IUX4 whole entry, looked up)": "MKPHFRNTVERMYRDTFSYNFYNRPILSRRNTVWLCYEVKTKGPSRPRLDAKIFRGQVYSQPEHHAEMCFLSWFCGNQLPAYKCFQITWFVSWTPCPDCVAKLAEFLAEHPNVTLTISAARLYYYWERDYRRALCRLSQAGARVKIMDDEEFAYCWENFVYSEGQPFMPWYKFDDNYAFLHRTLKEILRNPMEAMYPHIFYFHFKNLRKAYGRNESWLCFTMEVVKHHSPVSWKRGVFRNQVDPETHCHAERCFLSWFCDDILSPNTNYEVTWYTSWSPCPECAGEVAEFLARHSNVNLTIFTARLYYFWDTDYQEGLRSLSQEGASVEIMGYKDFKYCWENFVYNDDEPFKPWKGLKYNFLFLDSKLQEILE", "test": "qHTS for inhibitors of Vif-A3F interactions: Cherry picks counterscreen; also: nearly all actives have a fitted effect of over 65% in size", "conditions": "HeLa A3F-eYFP/Vif cells, eYFP fluorescence, 24 h; series mostly up to 46.1 µM", "summary_of_the_method": "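Rescue of Vif-driven A3F-eYFP degradation read as cellular eYFP fluorescence after 24 h compound exposure (several concentrations) in stable HeLa cells; MG132 (2 mM stock) as positive control.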", "values": [{"smiles": "CN(C)c1ccc(/C=C/c2cc(/C=C/c3ccc(N(C)C)cc3)c3ccccc3n2)cc1", "Potency": "5.17 µM (active)"}, {"smiles": "Cc1nc(CSc2nsc(/C=C/N(C)C)c2C#N)cs1", "Potency": "inactive"}, {"smiles": "O=c1[nH]c(CN2CCN(c3ccccc3)CC2)nc2scc(-c3ccccc3)c12", "Potency": "16.4 µM (active)"}, {"smiles": "COc1cc(C(=O)N/N=C(\\C)c2ccccn2)cc(OC)c1OC", "Potency": "0.559 µM (active)"}, {"smiles": "COC(=O)c1ccc(Oc2cc(C)nc(SC)n2)cc1", "Potency": "2.8 µM (active)"}, {"smiles": "N#CC1=C(N)Oc2cc(N)ccc2C1c1ccccc1F", "note": "(stereo unspecified)", "Potency": "4.98 µM (active)"}, {"smiles": "Cc1ccc2[nH]c3c(c2c1)CN(C(=O)CN1CC(C)OC(C)C1)CC3", "note": "(stereo unspecified)", "Potency": "inactive"}, {"smiles": "C=CCn1c(O)c(N=NC(=O)CNC(=O)c2ccco2)c2ccccc21", "Potency": "11.2 µM (active)"}, {"smiles": "COc1cc(/C=N/Nc2cc(C)nc(NS(=O)(=O)c3ccccc3)n2)ccc1O", "Potency": "inactive"}, {"smiles": "Nc1ccc2nc(-c3ccccc3)c(-c3ccccc3)nc2c1", "Potency": "inactive"}, {"smiles": "Nc1c(C(=O)C2CC2)sc2nc(-c3cccs3)cc(C(F)(F)F)c12", "Potency": "1.16 µM (active)"}, {"smiles": "COc1cccc(/C=N/n2c(C3CCCCC3)n[nH]c2=S)c1O", "Potency": "inactive"}, {"smiles": "CCOC(=O)c1ccc(NC(=O)CSc2nc(-c3ccc(F)cc3)cc(C(F)(F)F)c2C#N)cc1", "Potency": "18.4 µM (active)"}, {"smiles": "CC(=O)Nc1ccc(S(=O)(=O)Nc2nc3ccccc3nc2Sc2nncn2C)cc1", "Potency": "16.4 µM (active)"}, {"smiles": "COc1ccc(-c2cnc3c(NC=O)cc(-c4ccoc4)cn23)cc1OC", "Potency": "11.2 µM (active)"}, {"smiles": "Cc1ccccc1NC(=O)CSC1=C(C#N)C(c2ccsc2)CC(=O)N1", "note": "(stereo unspecified)", "Potency": "inactive"}, {"smiles": "Cc1cc(N2CCCC2)ccc1/C=C1/C(=O)N(C)C(=S)N1C", "Potency": "inactive"}, {"smiles": "COc1ccc(OC)c(NC(=O)Cn2cnc3onc(-c4ccc(Cl)cc4)c3c2=O)c1", "Potency": "inactive"}, {"smiles": "CC(C)c1ccc(NC(=O)Nc2cnccn2)cc1", "Potency": "17.7 µM (active)"}, {"smiles": "O=C(Oc1ccc(Cl)c2cccnc12)c1ccco1", "Potency": "inactive"}, {"smiles": "COc1cccc(/C=N/NC(=O)c2[nH]nc3c2CCc2ccccc2-3)c1", "Potency": "2.5 µM (active)"}, {"smiles": "O=S(=O)([N-]c1nc2ccccc2nc1-[n+]1ccc(-c2ccncc2)cc1)c1ccccc1", "Potency": "18.4 µM (active)"}, {"smiles": "CN(Cc1cnn(Cc2ccccc2)c1)C(=O)c1cccc(S(=O)(=O)N2CCOCC2)c1", "Potency": "11.2 µM (active)"}, {"smiles": "Nc1c(C(=O)N/N=C/c2cccnc2)oc2nc(-c3ccccc3)cc(-c3ccco3)c12", "Potency": "4.11 µM (active)"}, {"smiles": "O=C(O)c1cccc(-c2ccc(/C=N/Nc3ccc([N+](=O)[O-])cc3)o2)c1", "Potency": "18.4 µM (active)"}, {"smiles": "CC1=C(C(=O)Nc2cccc(F)c2)C(c2ccsc2)C2=C(CC(C)(C)CC2=O)N1", "note": "(stereo unspecified)", "Potency": "2.8 µM (active)"}, {"smiles": "O=C(N=c1ccn(-c2nc3ccccc3nc2NS(=O)(=O)c2ccc(Cl)cc2)cc1)c1cccs1", "Potency": "16.4 µM (active)"}, {"smiles": "COc1cc(OC)c(OC)cc1/C=C1\\Oc2cc(OCC(=O)N3Cc4ccccc4C[C@H]3C(=O)O)ccc2C1=O", "Potency": "1.84 µM (active)"}, {"smiles": "CN1/C(=C\\C=C2/SC(=S)N(CC(=O)O)C2=O)C(C)(C)c2ccccc21", "Potency": "inactive"}, {"smiles": "COc1ccc(C(=O)N/N=C/c2cc(Br)ccc2O)cc1OC", "Potency": "inactive"}, {"smiles": "O=C(Cn1ncc(Cl)c(Cl)c1=O)Nc1ccc2c(c1)OCO2", "Potency": "15.8 µM (active)"}, {"smiles": "Cc1cccc(NC(=O)/C=C/c2ccc([N+](=O)[O-])s2)c1", "Potency": "7.31 µM (active)"}, {"smiles": "Oc1sc(C=Nc2ccc(F)cc2)c2ccccc12", "Potency": "20.6 µM (active)"}, {"smiles": "COc1ccc(NC(=O)c2sc3nc(-c4ccc(OC)cc4)cc(C(F)(F)F)c3c2N)cc1", "Potency": "7.31 µM (active)"}, {"smiles": "Cc1c(N=C2N=C(NC(=O)c3cccs3)c3ccccc32)c(=O)n(-c2ccccc2)n1C", "Potency": "14 µM (active)"}, {"smiles": "Cc1ccc(NC(=O)CSc2nc3ccc(Nc4nc(N5CCOCC5)nc(N5CCOCC5)n4)cc3s2)cc1", "Potency": "20.6 µM (active)"}, {"smiles": "CCOC(=O)N1CCc2c(sc3c2C(=O)NC(c2ccc(N(C)C)cc2)N3)C1", "note": "(stereo unspecified)", "Potency": "9.2 µM (active)"}, {"smiles": "Nc1ccccc1/C=C/c1ccnc2ccccc12", "Potency": "16.4 µM (active)"}, {"smiles": "CCN(CC)C(=O)c1sc2nc(-c3cccs3)cc(-c3ccc(Cl)cc3)c2c1N", "Potency": "14 µM (active)"}, {"smiles": "O=Nc1ccc(O)c2ncccc12", "Potency": "inactive"}, {"smiles": "O=C1C=C(Nc2ccc(Cl)cc2Cl)CC(c2ccco2)C1", "note": "(stereo unspecified)", "Potency": "4.98 µM (active)"}, {"smiles": "Cc1cc2nc(SCCOC(=O)Nc3cccc(Cl)c3)nc(C)c2cc1C", "Potency": "inactive"}, {"smiles": "CN(NC(=O)c1ccccc1)c1nc2ccccc2nc1C(F)(F)F", "Potency": "3.96 µM (active)"}, {"smiles": "O=C1N/C(=C\\c2ccccc2)c2ccccc21", "Potency": "1.58 µM (active)"}, {"smiles": "Cc1ccc(S(=O)(=O)N2CCCCC2CCNC(=O)C(=O)NCc2ccco2)cc1", "note": "(stereo unspecified)", "Potency": "14 µM (active)"}, {"smiles": "Clc1ccccc1C1CC(c2ccccc2)=Nc2ccccc2N1", "note": "(stereo unspecified)", "Potency": "inactive"}, {"smiles": "COC(=O)c1cc(C(=O)N2CCN(c3ccccc3OC)CC2)cc([N+](=O)[O-])c1", "Potency": "3.96 µM (active)"}, {"smiles": "Cc1cc(NC(=O)/C(C#N)=C/c2ccc(-c3ccc(SC(F)F)cc3)o2)n(-c2ccccc2)n1", "Potency": "7.31 µM (active)"}, {"smiles": "Oc1ccc(-c2nc(-c3ccc(O)c(O)c3)cs2)cc1", "Potency": "1.25 µM (active)"}, {"smiles": "N#CC1=C(N)Oc2cc(N)ccc2C1c1cccc(Br)c1", "note": "(stereo unspecified)", "Potency": "1.98 µM (active)"}, {"smiles": "CC(=O)c1sc2nc(-c3cccs3)cc(C(F)(F)F)c2c1N", "Potency": "16.4 µM (active)"}, {"smiles": "Cc1ccc(CNC(=O)C2CC(c3cc(C(F)(F)F)cc(C(F)(F)F)c3)=NO2)o1", "note": "(stereo unspecified)", "Potency": "7.04 µM (active)"}, {"smiles": "COc1ccc(OC)c(CNc2nc3ccc(C)cc3n3nnnc23)c1", "Potency": "8.2 µM (active)"}, {"smiles": "Cc1cc(C)cc(C(=O)N2CC(=O)Nc3ccccc32)c1", "Potency": "0.994 µM (active)"}, {"smiles": "Cc1ccc2nc(/C(C#N)=C\\c3ccc([N+](=O)[O-])o3)[nH]c2c1", "Potency": "10.3 µM (active)"}, {"smiles": "COc1ccc(Nc2nc3cc(C)ccc3cc2C#N)cc1", "Potency": "14.6 µM (active)"}, {"smiles": "COc1ccc(-c2cc(-c3nnc(COC(=O)c4ccncc4)o3)c3ccccc3n2)cc1OC", "Potency": "inactive"}, {"smiles": "CCN(CC)c1ccc2cc(-c3nc4ccccc4n3C)c(=O)oc2c1", "Potency": "7.31 µM (active)"}, {"smiles": "CN1CCC(OC(=O)c2cc3cc(Cl)cc(Cl)c3oc2=O)CC1", "Potency": "inactive"}, {"smiles": "Nc1c(C(=O)c2ccccc2)sc2nsc(SCCN3CCOCC3)c12", "Potency": "7.31 µM (active)"}, {"smiles": "N#Cc1c(C(F)(F)F)cc(-c2ccccc2)nc1SCc1nc(N)nc(N2CCOCC2)n1", "Potency": "16.4 µM (active)"}, {"smiles": "COc1ccccc1/C=N/NC(=S)Nc1cccnc1", "Potency": "inactive"}, {"smiles": "CN(C)c1ccc(/C=C/c2ccnc3ccccc23)cc1O", "Potency": "18.4 µM (active)"}, {"smiles": "CCCSc1ncc(Cl)c(C(=O)Nc2sc3c(c2C(N)=O)CCCC3)n1", "Potency": "18.4 µM (active)"}, {"smiles": "CCOc1ccc(NC(=O)/C(C#N)=C/c2ccc(N3CCCC3)c(C)c2)cc1", "Potency": "5.8 µM (active)"}, {"smiles": "C/C(=N/Nc1ccc([N+](=O)[O-])cc1)c1c[nH]c2ccccc12", "Potency": "inactive"}, {"smiles": "CCN(CC)c1ccc(/C=C/c2cc(-c3ccccc3)c3ccccc3n2)cc1", "Potency": "7.04 µM (active)"}, {"smiles": "CC(=O)N/N=C/c1cc(C(C)(C)C)cc(/C=N/NC(C)=O)c1O", "Potency": "23.1 µM (active)"}, {"smiles": "CCOc1ccccc1C1NC(=O)c2ccccc2N1", "note": "(stereo unspecified)", "Potency": "3.53 µM (active)"}, {"smiles": "CCCC(=O)Nc1nc2ccc(NC(=O)c3ccccc3F)cc2s1", "Potency": "4.44 µM (active)"}, {"smiles": "Cc1ccc(F)c(S(=O)(=O)NC(=O)C2(C)CCN2C(=O)Cc2ccc(Cl)cc2Cl)c1", "note": "(stereo unspecified)", "Potency": "inactive"}, {"smiles": "CC1=Nc2ccc(C)cc2/C1=C/c1c(N)n2oc(C)cc2nc1=O", "Potency": "20.6 µM (active)"}, {"smiles": "C[n+]1ccc(/C=C/c2c[nH]c3ccccc23)cc1", "Potency": "6.51 µM (active)"}, {"smiles": "CC(C)CC[n+]1ccccc1/C=C/c1ccc(N(C)C)cc1", "Potency": "18.4 µM (active)"}, {"smiles": "COc1cc(/C=C2/SC(=S)N(Cc3ccccc3)C2=O)cc(Cl)c1O", "Potency": "3.96 µM (active)"}, {"smiles": "CN(C)c1ccc(/C=C2\\SC(N3CCCCC3)=NC2=O)cc1", "Potency": "23.1 µM (active)"}, {"smiles": "COc1ccccc1CNC(=O)c1ccc(Nc2nc3ccccc3n3nnnc23)cc1", "Potency": "23.1 µM (active)"}, {"smiles": "COc1ccc(NC(=O)C2(C)Cc3c(-c4cccc(C(N)=O)c4)ccnc3O2)cn1", "note": "(stereo unspecified)", "Potency": "12.5 µM (active)"}, {"smiles": "CCN(CC)c1ccc(/C=N/NC(=S)NC)c(O)c1", "Potency": "inactive"}, {"smiles": "Cc1c(C(=O)Nc2ccc(C(C)C)cc2)sc2nc3n(c(=O)c12)CCC3", "Potency": "inactive"}, {"smiles": "COc1ccc(NC(=S)NN(C)C(=S)Nc2ccc(OC)cc2)cc1", "Potency": "3.14 µM (active)"}, {"smiles": "CCCN1C=CC(=CC=C(C#N)C#N)C=C1", "Potency": "17.7 µM (active)"}, {"smiles": "CCc1cc(/C=C/c2ccnc3ccccc23)ccc1N(C)C", "Potency": "20.6 µM (active)"}, {"smiles": "O=[N+]([O-])c1ccc(-c2ccc(/C=N/Nc3nc(NCc4ccccc4)nc(N4CCOCC4)n3)o2)cc1", "Potency": "18.4 µM (active)"}, {"smiles": "Cc1c(C(=O)OC2CCCCC2)[nH]c2c1C(=O)CC(c1ccccc1Cl)C2", "note": "(stereo unspecified)", "Potency": "2.06 µM (active)"}, {"smiles": "C/C(CC(=O)NCc1ccco1)=N\\NC(=O)COc1ccc(Cl)cc1Cl", "Potency": "12.5 µM (active)"}, {"smiles": "Cc1cc(NC(=O)/C(C#N)=C\\c2ccc(-c3ccc(SC(F)F)cc3)o2)n(-c2ccccc2)n1", "Potency": "8.2 µM (active)"}, {"smiles": "c1ccc2c(c1)nc(NCC1CCCO1)c1nnnn12", "note": "(stereo unspecified)", "Potency": "18.4 µM (active)"}, {"smiles": "Cc1cccc(C)c1Nc1nc2ccccc2nc1NS(=O)(=O)c1ccccc1", "Potency": "23.1 µM (active)"}, {"smiles": "OCC[n+]1ccc(/C=C/c2c[nH]c3ccccc23)cc1", "Potency": "5.8 µM (active)"}, {"smiles": "CCn1c(/C=C/c2ccc([N+](=O)[O-])o2)nc2ccccc2c1=O", "Potency": "11.6 µM (active)"}, {"smiles": "COc1cc(-c2noc(C)c2/C=C/c2cccc([N+](=O)[O-])c2)cc(OC)c1OC", "Potency": "1.58 µM (active)"}, {"smiles": "CC(=O)c1cc(NC(=O)c2ccc(Cl)cc2)c(=O)oc1/C=C/N(C)C", "Potency": "6.27 µM (active)"}, {"smiles": "Cn1cccc1/C=C1\\CC(C(C)(C)C)C/C(=C\\c2cccn2C)C1=O", "note": "(stereo unspecified)", "Potency": "1.3 µM (active)"}, {"smiles": "O=C(CSc1ccccc1)Nc1nc2ccccc2[nH]1", "Potency": "8.86 µM (active)"}, {"smiles": "CC(C)NC(=S)N/N=C1\\CCCCc2ccccc21", "Potency": "inactive"}]}]}
